Drawing on PubChem BioAssay (NCI), this text covers growth for eight compounds.

Holding throughout (assay): NCI-60 one-dose screen, 48 h (100 = growth as untreated, 0 = no growth, -100 = all killed)
One assay deals with HOP-62 NSCLC. The conditions noted are these: 10 µM unless noted.
The next assay deals with A549/ATCC NSCLC. Conditions: 10 µM unless noted.
Another assay relates to DU-145 prostate. The conditions noted are these: 10 µM unless noted.
The test system of the next assay is MALME-3M melanoma. The conditions noted are these: 10 µM unless noted.
For the next assay, the system named is RXF 393 renal. Conditions: 10 µM unless noted.
The subject of the next assay is SF-295 CNS. Conditions: 10 µM unless noted.
The subject of the next assay is UACC-257 melanoma. The conditions noted are these: 10 µM unless noted.
For a further assay, the system named is SNB-75 CNS. The conditions noted are these: 10 µM unless noted.
For another assay, the system named is SNB-19 CNS. The conditions noted are these: 10 µM unless noted.
In a further assay the test system is LOX IMVI melanoma. The conditions noted are these: 10 µM unless noted.
For another assay, the system named is SK-MEL-28 melanoma. Conditions: 10 µM unless noted.
A further assay deals with SK-MEL-2 melanoma. The conditions noted are these: 10 µM unless noted.
Another assay deals with SN12C renal. The conditions noted are these: 10 µM unless noted.
The next assay relates to A498 renal. Conditions: 10 µM unless noted.
The subject of another assay is MOLT-4 leukemia. Conditions: 10 µM.
Another assay deals with OVCAR-8 ovarian. The conditions noted are these: 10 µM unless noted.
The next assay has as its system OVCAR-4 ovarian. Conditions: 10 µM unless noted.
The test system of another assay is SK-OV-3 ovarian. The conditions noted are these: 10 µM unless noted.
The subject of a further assay is BT-549 breast. The conditions noted are these: 10 µM.
Another assay has as its system HCC-2998 colon. Conditions: 10 µM unless noted.

Compounds without any hit were thinned out: in the full panel of roughly 83,000, 20% have a hit.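 Assay: single dose, 48 h. Readout: percent growth (0 = no net growth; negative = cell death). Active: <10.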 Active and inactive are the calls of the source.

Turning to `C=CCN1C(=O)C(CC)(CCC(C)C)C(=O)NC1=S` (configuration not stated), the growth is 113% (inactive) with HOP-62 NSCLC; 98.7% (inactive) with A549/ATCC NSCLC; 105% (inactive) in the assay on DU-145 prostate; 96.1% (inactive) in the assay with MALME-3M melanoma; 107% (inactive) in the assay with RXF 393 renal; 88.7% (inactive) in the assay on SF-295 CNS. For the same compound, the growth was 89.5% (inactive) with UACC-257 melanoma; 96.8% (inactive) in the assay with SNB-75 CNS; 100% (inactive) in the assay with SNB-19 CNS; 109% (inactive) in the assay with LOX IMVI melanoma; 104% (inactive) in the assay with SK-MEL-28 melanoma; 117% (inactive) in the assay on SK-MEL-2 melanoma. Besides, the growth with SN12C renal was 101% (inactive); with A498 renal, 112% (inactive); in the assay with MOLT-4 leukemia it was 96.6% (inactive); in the assay on OVCAR-8 ovarian, 99.4% (inactive); in the assay with OVCAR-4 ovarian, 106% (inactive); with SK-OV-3 ovarian it was 100% (inactive). Also, the growth in the assay with BT-549 breast is 106% (inactive); with HCC-2998 colon it was 124% (inactive).

With `NC(=O)OCC(CO)(c1ccccc1)c1ccccc1`, the growth was 94.9% (inactive) in the assay with HOP-62 NSCLC; 103% (inactive) in the assay on A549/ATCC NSCLC; 104% (inactive) in the assay with DU-145 prostate; 84.6% (inactive) in the assay with MALME-3M melanoma; 99.6% (inactive) in the assay on RXF 393 renal; 93.5% (inactive) in the assay with SF-295 CNS. The growth in the assay with UACC-257 melanoma was 105% (inactive); with SNB-75 CNS it was 89.2% (inactive); in the assay with SNB-19 CNS, 108% (inactive); in the assay with LOX IMVI melanoma it was 98.7% (inactive); in the assay on SK-MEL-28 melanoma, 112% (inactive); in the assay with SK-MEL-2 melanoma, 110% (inactive). Moreover, the growth with SN12C renal is 98.4% (inactive); in the assay with A498 renal, 81.7% (inactive); in the assay with MOLT-4 leukemia, 98.7% (inactive); with OVCAR-8 ovarian it was 100% (inactive); in the assay with OVCAR-4 ovarian, 99.7% (inactive); in the assay with SK-OV-3 ovarian it was 99.1% (inactive). In addition, the growth with BT-549 breast and with HCC-2998 colon was 107% (inactive) throughout.

For the compound `CC1(C)N=C(N)N=C(N)N1c1ccc(CCCCc2ccc(S(=O)(=O)F)cc2)c(Cl)c1`, the growth was 5.05% (active) with HOP-62 NSCLC; 8.36% (active) with A549/ATCC NSCLC; 30.6% (inactive) in the assay with DU-145 prostate; 44.3% (inactive) with MALME-3M melanoma; 43.1% (inactive) in the assay on RXF 393 renal; 3.69% (active) in the assay on SF-295 CNS. For the same compound, the growth in the assay with UACC-257 melanoma was 30.9% (inactive); in the assay on SNB-75 CNS, 63.2% (inactive); with SNB-19 CNS, 38.7% (inactive); in the assay with LOX IMVI melanoma, 8.78% (active); in the assay with SK-MEL-2 melanoma, 30.6% (inactive); in the assay on A498 renal it was 37.3% (inactive). Besides, the growth with MOLT-4 leukemia was 18.2% (inactive); in the assay on OVCAR-8 ovarian it was 16.5% (inactive); in the assay on OVCAR-4 ovarian, 80.4% (inactive); in the assay on SK-OV-3 ovarian, 42% (inactive); in the assay with BT-549 breast it was 46.2% (inactive); in the assay on HCC-2998 colon, 35.5% (inactive).

For the compound `CN1CC2CCC(C1)C2=O`, the growth in the assay with HOP-62 NSCLC is 84.4% (inactive); in the assay with A549/ATCC NSCLC, 102% (inactive); in the assay with DU-145 prostate, 115% (inactive); with MALME-3M melanoma it was 79.2% (inactive); in the assay on RXF 393 renal, 119% (inactive); with UACC-257 melanoma, 102% (inactive). Moreover, the growth in the assay on SNB-75 CNS is 89.3% (inactive); in the assay with SNB-19 CNS, 105% (inactive); with LOX IMVI melanoma, 98.1% (inactive); in the assay on SK-MEL-28 melanoma, 113% (inactive); with SK-MEL-2 melanoma, 95.5% (inactive); in the assay with SN12C renal it was 99.8% (inactive). In addition, the growth in the assay with A498 renal is 110% (inactive); in the assay with MOLT-4 leukemia, 91.3% (inactive); with OVCAR-8 ovarian, 104% (inactive); in the assay on OVCAR-4 ovarian it was 103% (inactive); in the assay on SK-OV-3 ovarian, 91.8% (inactive); in the assay on BT-549 breast it was 88.8% (inactive). The growth in the assay with HCC-2998 colon was 114% (inactive).

`ClCCN(CCCl)c1ccc(/C=C\c2ccnc3ccccc23)cc1`: the growth in the assay with HOP-62 NSCLC was 120% (inactive); with A549/ATCC NSCLC it was 71% (inactive); in the assay with DU-145 prostate it was 90.6% (inactive); in the assay on MALME-3M melanoma, 74.4% (inactive); in the assay on RXF 393 renal it was 99% (inactive); with SF-295 CNS it was 69.4% (inactive). The growth was 47.1% (inactive) in the assay on UACC-257 melanoma; 84.6% (inactive) with SNB-75 CNS; 88.8% (inactive) with SNB-19 CNS; 80.3% (inactive) with LOX IMVI melanoma; 98.1% (inactive) in the assay with SK-MEL-28 melanoma; 75.7% (inactive) with SN12C renal. In addition, the growth in the assay with A498 renal was 68.2% (inactive); in the assay on MOLT-4 leukemia, 69.8% (inactive); in the assay with OVCAR-8 ovarian, 79.8% (inactive); in the assay with OVCAR-4 ovarian, 82.3% (inactive); with SK-OV-3 ovarian it was 101% (inactive); with BT-549 breast, 70.5% (inactive). Also, in the assay with HCC-2998 colon, the growth is 91.6% (inactive).

Take `COc1cc(C2CC(=O)Nc3nc(N)[se]c32)cc(OC)c1OC` (configuration not stated): the growth in the assay with HOP-62 NSCLC is 70.9% (inactive); with A549/ATCC NSCLC, 45.7% (inactive); in the assay with DU-145 prostate, 101% (inactive); in the assay on MALME-3M melanoma, 105% (inactive); in the assay with RXF 393 renal it was 116% (inactive); with SF-295 CNS, 7.05% (active). Besides, the growth in the assay with UACC-257 melanoma was 99.6% (inactive); in the assay with SNB-19 CNS it was 52.1% (inactive); with LOX IMVI melanoma, 105% (inactive); in the assay on SK-MEL-28 melanoma, 111% (inactive); in the assay with SK-MEL-2 melanoma it was 89.2% (inactive); in the assay with SN12C renal, 64.6% (inactive). In addition, the growth with A498 renal was 82.8% (inactive); with MOLT-4 leukemia it was 82.7% (inactive); with OVCAR-8 ovarian, 58.8% (inactive); with OVCAR-4 ovarian, 105% (inactive); in the assay on SK-OV-3 ovarian it was 101% (inactive); in the assay on BT-549 breast it was 130% (inactive). Moreover, the growth in the assay with HCC-2998 colon was 107% (inactive).

On to `Oc1ccccc1OB(Oc1ccccc1O)N(CCCl)CCCl`, for which the growth with HOP-62 NSCLC was 104% (inactive); in the assay with A549/ATCC NSCLC it was 67% (inactive); in the assay on DU-145 prostate it was 86.9% (inactive); in the assay with MALME-3M melanoma, 89.9% (inactive); in the assay with RXF 393 renal it was 94.9% (inactive); with SF-295 CNS, 102% (inactive). Moreover, the growth with UACC-257 melanoma was 84.4% (inactive); in the assay with SNB-75 CNS it was 92.8% (inactive); in the assay on SNB-19 CNS it was 87.2% (inactive); in the assay with LOX IMVI melanoma it was 89.4% (inactive); in the assay on SK-MEL-28 melanoma, 110% (inactive); in the assay with SK-MEL-2 melanoma it was 104% (inactive). Besides, the growth was 78.4% (inactive) in the assay with SN12C renal; 88.6% (inactive) in the assay on A498 renal; 57.6% (inactive) with MOLT-4 leukemia; 77.2% (inactive) in the assay on OVCAR-8 ovarian; 96.8% (inactive) in the assay with OVCAR-4 ovarian; 112% (inactive) in the assay on SK-OV-3 ovarian. Besides, the figures for the growth in the assay with BT-549 breast and in the assay with HCC-2998 colon were 49.4% (inactive) and 98.4% (inactive), respectively.

Consider `CC(C)CCC[C@@H](C)[C@H]1CC[C@H]2[C@@H]3CC=C4C[C@@H](OC(=O)Cc5ccc(N(CCCl)CCCl)cc5)CC[C@]4(C)[C@H]3CC[C@]12C`, for which the growth in the assay with HOP-62 NSCLC was 105% (inactive); in the assay on A549/ATCC NSCLC, 112% (inactive); in the assay on DU-145 prostate, 116% (inactive); with SF-295 CNS it was 119% (inactive); in the assay on UACC-257 melanoma, 103% (inactive); with SNB-75 CNS, 103% (inactive). Moreover, the growth with SNB-19 CNS is 107% (inactive); with LOX IMVI melanoma, 104% (inactive); with SK-MEL-28 melanoma, 111% (inactive); with SK-MEL-2 melanoma, 94.6% (inactive); in the assay with SN12C renal, 99.9% (inactive); in the assay on A498 renal, 132% (inactive). Besides, the growth with MOLT-4 leukemia was 99.8% (inactive); in the assay on OVCAR-8 ovarian, 99.8% (inactive); with OVCAR-4 ovarian, 114% (inactive); with SK-OV-3 ovarian, 114% (inactive); with HCC-2998 colon it was -5.75% (active).
